In the library only some 7.3% were active in any assay of this set; here they are far more common.
FMDV antiviral: blocks foot and mouth disease virus; FMDV antiviral cell-based qHTS; Potency, µM (titrated, usually from 57.9 µM), usual class: inhibitors; hit rate 1.2% among 410,000; AID 1159524; calls by dose curve; tested in HEK293T cells; note: read-out not given here; nearly all actives have a fitted effect of over 45% in size
HCMV inh: human cytomegalovirus inhibition. HFF cells, HCMV-luciferase reporter, 72 h; active compounds read low. activity change, negative = inhibition, % at 57.5 µM. hit rate 4.5% among 410,000; in the data active = activity change below about -60%; inconclusive = no clear call, values can overlap the other calls; inactive = above about -39%
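Steps: HFFs plated, 16 h 37C; compounds added; HCMV-luciferase added to MOI 1 PFU/cell; 72 h 37C; OneGlo reagent, 5 min room temperature; luminescence read, normalized to controls.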
Vaccinia Venus: vaccinia inhibition (Venus reporter). Potency, µM (series often up to 36.5 µM), usual class: inhibitors. Vaccinia virus Venus reporter expression, fluorescence. hit rate 0.46% among 330,000; calls by dose curve; tested in A549 cells; note: nearly all actives have a fitted effect of over 30% in size
HCV inhibitor: HCV inhibition. Huh7.5.1 HCVcc-Cre infection, luciferase reporter, 44 h. Potency, µM (titrated, usually from 41.8 µM), hits mostly inhibitors. hit rate 3.4% among 340,000. AID 651820; active = well fitted inhibition curve with a large enough effect; inconclusive = small, poorly fitted or top-dose-only effect, or another doubt; inactive = no such curve, though single readings can be large or run the other way
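Infectious HCV cell culture screen: compound-treated cells (1,000/well, pre-plated 4 h) are infected with HCVcc-Cre at roughly 0.5 moi and grown 44 h. Infection is quantified by luciferase signal after 15 min substrate incubation at room temperature.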
VACV mCherry inh: vaccinia inhibition (mCherry reporter); Vaccinia virus mCherry reporter infection, fluorescence; Potency, µM (titrated, usually from 36.5 µM), usual class: inhibitors; hit rate 0.63% among 310,000; calls by dose curve; tested in A549 cells; note: nearly all actives have a fitted effect of over 35% in size
Numbers stand for hits; - = inactive; ? = inconclusive; . = not tested or not shown; [ ] = remark or other dose.

SMILES	FMDV antiviral	HCMV inh	Vaccinia Venus	HCV inhibitor	VACV mCherry inh
CCc1ccc(NCc2cc3ccc(OC)cc3n(CC(=O)Nc3ccccc3C)c2=O)cc1	-	-	-	.	-
COc1cccc(N2CCN(C(=O)c3oc4ccccc4c3NC(=O)CCc3cc(OC)no3)CC2)c1	-	-61	-	-	?
COc1ccc(S(=O)(=O)/N=C2/C=CC(=O)C(C)=C2C)cc1	-	.	.	13µM	.
CCOc1cc(NC(=O)c2ccco2)c(OCC)cc1NC(=O)Cc1cccc(OC)c1	-	-	-	13µM	.
N#Cc1nc(-c2ccco2)oc1N1CCN(c2ccccc2)CC1	?	-64.6	-	-	.
CC(=O)c1cccc(Nc2nc(-c3cccnc3)cs2)c1	-	-	-	?	?
Nc1sccc1C(=O)NCCN1CCOCC1	-	-	-	.	-
COC(=O)c1ccc(Cl)cc1NC(=O)N1CCC(CN2CCC(C)CC2)CC1	-	-	-	.	-
CCCCC1OC23CCCCC2C(C#N)(C(=N)O3)C1(C#N)C#N (configuration not stated)	25.1µM	-	-	-	.
COC(=O)c1c(C)[nH]c(O)c1C=Nc1ccc(Oc2ccccc2)cc1	-	-65	-	-	-
CC(=O)C[C@H](O)CC(=O)[C@H]1OC(=O)CCCCCc2ccccc21	-	-	-	-	-
CCN(CC)CCNC(=O)c1[nH]c2ccc(OCc3ccccc3)cc2c1C	-	?	?	10µM	?
C[C@H]1CCC[C@]2(C)C[C@H]3OC(=O)C(CN4CCCCCC4)[C@H]3C=C12 (some centres not stated)	22µM	?	.	?	.
CCN(CC(=O)Nc1ccc(NC(C)=O)cc1)C(=O)/C=C/c1cn(-c2ccccc2)nc1-c1cccs1	-	-	-	?	-
O=C(CN1C(=O)c2ccccc2C1=O)NCC1Cc2cccc(-c3ncccn3)c2O1 (configuration not stated)	-	.	-	.	-
O=C(c1cc(-c2cccc(Cl)c2)nc2ccccc12)N1CCN(c2ccccn2)CC1	-	-	-	?	-
O=C(CC(NCc1cccnc1)C(=O)O)Nc1ccc(F)cc1 (configuration not stated)	-	-	-[7.34 µM]	.	-[7.34 µM]
CCN(CC)C(=O)C1=C(C)N(CCCOC)C(=O)C(CC(=O)NCc2cccs2)C1 (configuration not stated)	-	-	-	.	-
O=C(NC(=S)NNC(=O)c1ccccc1O)c1ccccc1	-	-	-	-	?
CCOc1cc(NS(=O)(=O)c2ccc(OC)cc2)c(OCC)cc1NC(=O)c1ccco1	-	-97	.	-	.
Cc1ccc(/C=N/NC(=O)Cc2ccc(Cl)cc2)c(O)c1	-	-	?	?	22.4µM
CC1(C(=O)NCCc2ccccc2)Cc2c(-c3cccc(C(F)(F)F)c3)ccnc2O1 (configuration not stated)	-	-61.9	-	.	?
COc1cc(OC)c2c(-c3ccccc3)cc(=O)oc2c1C(CC(=O)N1CCOCC1)c1ccc2c(c1)OCO2 (configuration not stated)	-	-94.0	-	?	-
Cc1cc(C)c(NC(=O)CNC(=O)c2cc([N+](=O)[O-])ccc2N2CCOCC2)c(C)c1	-	-	-	25µM	-
CCOC(=O)c1cc(C)n(CCc2ccccc2)c1C	-	-	?	?	-
SMILES	FMDV antiviral	HCMV inh	Vaccinia Venus	HCV inhibitor	VACV mCherry inh
Cc1cc(O)c(C(=O)/C=C/c2ccc(C(C)C)cc2)c(=O)o1	-	-	.	-	.
CCNc1oc(-c2ccc(COc3ccc(Cl)cc3)o2)nc1C#N	?	-	-	.	-
Cc1nn(C)cc1C(=O)/C=C/c1ccc([N+](=O)[O-])cc1	-	-	-	22µM	-
O=C(Nc1ccc(Oc2cccnc2)cc1)c1ccccc1Cl	-	?	-	?	-
CC1CCC(NC(=O)c2ccc3c(c2)N(Cc2ccccc2F)C(=O)c2ccccc2S3=O)CC1 (configuration not stated)	-	-	-	.	-
Cn1c(=O)n(C)c2cc([N+](=O)[O-])c(N3CCN(C(=O)c4cccc(F)c4)CC3)cc21	?	-	-	?	-
Oc1cc(Nc2ccccc2)cc2cccnc12	-	-82	.	.	.
CC(C)(C)c1ccc(C2NC(=O)c3n[nH]c(-c4cccs4)c32)cc1 (configuration not stated)	-	-91	-[7.34 µM]	.	-[7.34 µM]
COc1ccc2c(c1)CC(NC(=O)Nc1c(C)cc(C)cc1C)CO2 (configuration not stated)	-	-	-	.	-
O=C(COc1ccc(Br)cc1Cl)NC1CCCCC1	-	?	-	?	-
COc1ccc(Cc2c(C(C)(C)C)nc3ccc(Cl)cn23)c(C)c1	-	-	-	.	-

Assay outcomes deposited in PubChem by National Center for Advancing Translational Sciences (NCATS).
